Screens deposited in PubChem by National Center for Advancing Translational Sciences (NCATS).
HT1080-NT tox = qHTS for induction of synthetic lethality in tumor cells producing 2HG: qHTS for the HT-1080-NT fibrosarcoma cell line | 360,000 compounds, 1.6% hits | Potency, µM (series often up to 46.1 µM), inactives show at the top dose activity, negative = less viability, most hits filed as cytotoxic | AID 686970, 2013 | HT-1080-NT fibrosarcoma viability, CellTiter-Glo ATP luminescence, 48 h;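 also: NT is the 2HG producing partner of a matched IDH1 knockdown line; 0% = DMSO-treated cells and -100% = media-only wells without cells; nearly all actives have a fitted effect of over 55% in size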
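750 cells/well, RPMI + 5% FBS; 2 h settle, compound pin-transfer, 48 h at 37 degrees C. CellTiter-Glo 10 min RT, luminescence. Normalized to DMSO and media-only wells.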
KB-V1 cytotox = qHTS assay for MDR1-selective chemotherapeutics: Primary screen using the drug-selected MDR subline cells KB-V1 | KB-V1 MDR cells viability, CellTiter-Glo, 72 h | Potency, µM (highest dose often 46.1 µM), hits mostly cytotoxic | 400,000 compounds, 3.4% hits | AID 1347076, 2019; also: % is scaled to controls: 0 for no effect and ±100 for the full control effect; nearly all actives have a fitted effect of over 60% in size
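qHTS viability screen in drug-selected KB-V1 MDR cells: 72 h compound treatment at 37 degrees C, ATP luminescence end point.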
KB-3-1 tox = qHTS assay for MDR1-selective chemotherapeutics: Primary screen using the parental adenocarcinoma cell KB-3-1; KB-3-1 viability, CellTiter-Glo ATP luminescence, 72 h; Potency, µM (series often up to 46.1 µM), actives largely listed as cytotoxic; 400,000 compounds, 1.4% hits; also: % is scaled to controls: 0 for no effect and ±100 for the full control effect; nearly all actives have a fitted effect of over 60% in size
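Here the drug-naive KB-3-1 line serves as comparator for MDR sub-line selectivity; cells received compound titrations, 72 h at 37 °C, then CellTiter-Glo readout.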
HT1080 IDH1KD tx = qHTS for induction of synthetic lethality in tumor cells producing 2HG: qHTS for the HT-1080-IDH1KD cell line; HT-1080 IDH1 knockdown viability, ATP luminescence, 48 h; Potency, µM (highest dose often 46.1 µM), for inactives: at the top dose activity, negative = toxicity, usual class: cytotoxic; 360,000 compounds, 2% hits; AID 686971, 2013;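 also: 0% = DMSO wells and -100% = cell-free medium wells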
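IDH1KD HT-1080 cells, 750/well, RPMI + 5% FBS; compound pinned after 2 h settling; 48 h, 37 °C; CellTiter-Glo luminescence; % activity normalised to DMSO and no-cell wells; curves fitted, classed by r2 and efficacy.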
MCF10A rereplic = A quantitative high throughput screen for small molecules that induce DNA re-replication in MCF 10a normal breast cells. MCF 10A DNA re-replication, Hoechst nuclear intensity, 48 h. Potency, µM (doses to about 46.1 µM), without a hit: at the top dose activity, positive = re-replication, most hits filed as activators. 350,000 compounds, 2.9% hits. AID 624296, 2012; also: % of control where 0% means no effect; nearly all actives have a fitted effect of over 50% in size
SW480 rerep = A quantitative high throughput screen for small molecules that induce DNA re-replication in SW480 colon adenocarcinoma cells. SW480 DNA re-replication, Hoechst DNA content imaging, 48 h. Potency, µM (top dose mostly 46.1 µM), without a hit: at the highest dose re-replication activation, usual class: activators. 340,000 compounds, 1.8% hits; also: % of control where 0% means no effect; nearly all actives have a fitted effect of over 55% in size
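Per well, 250 cells were exposed to pinned compound for 48 hr. Nuclear DNA was visualised with Hoechst (40 min, 37 C) and total object intensity recorded by fluorescence scanning.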
Numbers without * were called inactive; i = inactive; ? = inconclusive; / = no result shown. Compounds with a hit are over-represented: about 8% of the library has one in this group of screens. Calls follow the shape of the dose curve; as a rule, active = well fitted curve in the direction sought with a large enough effect; inconclusive = small, poorly fitted or top-dose-only effect, or another doubt; inactive = no such curve, though single readings can be large; an effect the other way counts as inactive or inconclusive. Potency is read from the fitted curve at half-maximal effect.

SMILES	HT1080-NT tox	KB-V1 cytotox	KB-3-1 tox	HT1080 IDH1KD tx	MCF10A rereplic	SW480 rerep
O=C(COc1ccc(C(=O)c2ccccc2)cc1)NCc1ccc(F)cc1	2.1µM*	?	?	2.3µM*	4.1µM*	7.3µM*
CCN(CC)S(=O)(=O)c1cccc(C(=O)NC2CCCCC2)c1	-13%	18µM*	i	?	-3%	-2%
CC(=O)Nc1ccccc1OCCOc1ccc(Br)cc1	-26%	18µM*	?	-46%	1%	?
CCOC(=O)COc1cccc2c(=O)n(CC(N)=O)ccc12	7%	i	i	4%	0%	-7%
COc1cc(OC)c(N(C)C(=O)C2CCCN(c3ncnc4c3nc3n4CCCCC3)C2)cc1Cl (stereo not given)	/	i	i	/	/	/
COc1ccc(S(=O)(=O)Nc2cccc(-c3ccc(N4CCC(C)CC4)nn3)c2)cc1OC	/	i	?	/	/	/
O=C(Nc1cccc(NC(=O)c2cc([N+](=O)[O-])ccc2Cl)n1)c1cc([N+](=O)[O-])ccc1Cl	?	15µM*	18µM*	12µM*	6.5µM*	?
COc1ccc(CCn2c(=N)c(C(=O)NC3CCCC3)cc3c(=O)n4ccccc4nc32)cc1OC	9%	i	?	2%	16µM*	?
O=C(Cc1ccc(OCCCc2ccccc2)cc1)NO	/	i	i	/	/	/
COc1ccccc1N1CCN(C(=O)NCc2ccc(Cl)cc2)CC1	-12%	i	i	-8%	0%	-24%
Cc1cc(C)c(NC(=O)Cn2c(=O)n(Cc3ccco3)c(=O)c3ccc(C(=O)NC4CCCC4)cc32)c(C)c1	/	i	i	/	/	/
O=C(CSCc1ccccc1)N1CCN(c2cccc(C(F)(F)F)c2)CC1	-14%	i	i	-21%	-1%	7%
COc1ccc(NC(=O)CCn2cnnn2)cc1	/	i	i	/	/	/
O=C(CSCCc1ccccn1)Nc1ccccn1	3%	i	?	-5%	24%	-2%
COc1ccc(CCN2C(=O)c3[nH]nc(-c4ccccc4O)c3C2c2ccc(O)c(OC)c2)cc1 (stereo not given)	/	i	i	/	/	/
CC(C)CSc1nc(N2CCOCC2)c2c(c1C#N)CC(C)(C)SC2	-4%	i	i	-2%	?	3%
CCOC(=O)c1cc2ccc(OC(=O)c3ccco3)cc2oc1=O	-4%	i	i	?	3.3µM*	30%
Cc1cccc(S(=O)(=O)Nc2ccc(-c3nc4ccc(C)cc4s3)cc2)c1	-28%	i	i	-29%	18µM*	?
O=[N+]([O-])c1cc(/C=N/N2CCN(C3c4ccccc4-c4ccccc43)CC2)ccc1Cl	-1%	?	21µM*	22%	8%	-8%
Cc1cc(/C=C2\SC(=S)NC2=O)c(C)n1-c1ccc(O)cc1	?	i	?	?	?	4%
CC(C)(C)NS(=O)(=O)c1ccc(CCC(=O)Nc2cc(Cl)ccc2Oc2ccccc2)cc1	-5%	i	i	-14%	-11%	-4%
COc1ccccc1[C@@H]1C(c2ccc(F)cc2)=NN(c2ccccc2)[C@H]1C(=O)N1CCOC1=O	-3%	i	i	-8%	4.1µM*	21µM*
Cc1cc(C)c(CN2CCN(CCCn3cnc(C(=O)Nc4ccc(C)c(C)c4)n3)CC2)c(C)c1	?	i	i	?	?	7.3µM*
CCN1CCN(C(c2ccc(SC)cc2)c2c(O)cc(C)n(Cc3ccco3)c2=O)CC1 (stereo not given)	/	i	i	/	/	/
